{"source": "ChEMBL document CHEMBL1157539", "about": "“Thousands of chemical starting points for antimalarial lead identification” (Nature, 2010)", "type_in_all_cases": "functional", "key": {"Plasmodium falciparum [1]": {"tested_on": "Plasmodium falciparum", "test": "GSK_TCMDC: Inhibition of Plasmodium falciparum 3D7 in whole red blood cells, using parasite LDH activity as an index of growth. Test compounds present at 2uM"}, "Plasmodium falciparum [2]": {"tested_on": "Plasmodium falciparum", "test": "GSK_TCMDC: Inhibition of Plasmodium falciparum Dd2 in whole red blood cells, using parasite LDH activity as an index of growth. Test compounds present at 2uM"}, "HepG2": {"tested_on": "HepG2", "test": "GSK_TCMDC: Percent inhibition of human HepG2 cell line. Test compounds present at 10uM."}}, "data": [{"smiles": "COc1cc2nc(-c3ccccc3)nc(N3CCN(C(=O)c4ccco4)CC3)c2cc1OC", "values": [{"measurement": "Inhibition", "setting": "Plasmodium falciparum [1]", "value": 89, "unit": "%"}, {"measurement": "Inhibition", "setting": "Plasmodium falciparum [2]", "value": 87, "unit": "%"}, {"measurement": "Inhibition", "setting": "HepG2", "value": 0, "unit": "%"}]}, {"smiles": "CNCCNc1nccc(N2CCc3ncnc(Nc4ccc(OCc5cccc(F)c5)c(Cl)c4)c3C2)n1", "values": [{"measurement": "Inhibition", "setting": "Plasmodium falciparum [1]", "value": 100, "unit": "%"}, {"measurement": "Inhibition", "setting": "Plasmodium falciparum [2]", "value": 98, "unit": "%"}, {"measurement": "Inhibition", "setting": "HepG2", "value": 30, "unit": "%"}]}, {"smiles": "CNCCNCc1ccc(-c2ccc(-c3nc4cc(F)ccc4[nH]3)s2)cc1.O=C(O)C(F)(F)F", "values": [{"measurement": "Inhibition", "setting": "Plasmodium falciparum [1]", "value": 99, "unit": "%"}, {"measurement": "Inhibition", "setting": "Plasmodium falciparum [2]", "value": 55, "unit": "%"}, {"measurement": "Inhibition", "setting": "HepG2", "value": 22, "unit": "%"}]}, {"smiles": "CC(C)OC(=O)c1ccc(NC(=O)N[C@@H](Cc2ccc(O)cc2)C(=O)NC2CC3CCC(C2)N3Cc2ccccc2)cc1.O=C(O)C(F)(F)F", "note": "(stereo partly drawn)", "values": [{"measurement": "Inhibition", "setting": "Plasmodium falciparum [1]", "value": 92, "unit": "%"}, {"measurement": "Inhibition", "setting": "Plasmodium falciparum [2]", "value": 19, "unit": "%"}, {"measurement": "Inhibition", "setting": "HepG2", "value": 0, "unit": "%"}]}, {"smiles": "CN(C)c1ccc(-c2csc(C(=O)NCC3CCN(CC4CCCCC4)C3)c2)cc1.O=C(O)C(F)(F)F", "note": "(stereo not drawn)", "values": [{"measurement": "Inhibition", "setting": "Plasmodium falciparum [1]", "value": 86, "unit": "%"}, {"measurement": "Inhibition", "setting": "Plasmodium falciparum [2]", "value": 28, "unit": "%"}, {"measurement": "Inhibition", "setting": "HepG2", "value": 35, "unit": "%"}]}, {"smiles": "COc1cc2c(cc1OC)CC(NCCCCCCNCCc1ccc(Cl)cc1)CC2.Cl", "note": "(stereo not drawn)", "values": [{"measurement": "Inhibition", "setting": "Plasmodium falciparum [1]", "value": 98, "unit": "%"}, {"measurement": "Inhibition", "setting": "Plasmodium falciparum [2]", "value": 0, "unit": "%"}, {"measurement": "Inhibition", "setting": "HepG2", "value": 50, "unit": "%"}]}, {"smiles": "Cc1cccc(C(=O)Nc2ccnc(N3CCC(N(C)Cc4ccc(C#N)cc4)CC3)c2)c1.O=C(O)C(F)(F)F", "values": [{"measurement": "Inhibition", "setting": "Plasmodium falciparum [1]", "value": 94, "unit": "%"}, {"measurement": "Inhibition", "setting": "Plasmodium falciparum [2]", "value": 6, "unit": "%"}, {"measurement": "Inhibition", "setting": "HepG2", "value": 12, "unit": "%"}]}, {"smiles": "CC(C)(C)Cn1cc(-c2ccc(C(=O)NCCc3ccc(S(C)(=O)=O)cc3)cc2)c(N)n1.CC(C)(C)Cn1ncc(-c2ccc(C(=O)NCCc3ccc(S(C)(=O)=O)cc3)cc2)c1N.O=C(O)C(F)(F)F", "values": [{"measurement": "Inhibition", "setting": "Plasmodium falciparum [1]", "value": 86, "unit": "%"}, {"measurement": "Inhibition", "setting": "Plasmodium falciparum [2]", "value": 10, "unit": "%"}, {"measurement": "Inhibition", "setting": "HepG2", "value": 7, "unit": "%"}]}, {"smiles": "Cc1nc(-c2ccccc2)nc(N2CCN(C(=O)c3ccco3)CC2)c1Cc1ccccc1F", "values": [{"measurement": "Inhibition", "setting": "Plasmodium falciparum [1]", "value": 95, "unit": "%"}, {"measurement": "Inhibition", "setting": "Plasmodium falciparum [2]", "value": 86, "unit": "%"}, {"measurement": "Inhibition", "setting": "HepG2", "value": 7, "unit": "%"}]}, {"smiles": "FC(F)(F)c1ccc(CSc2ccc3nnc(-c4ccccn4)n3n2)cc1", "values": [{"measurement": "Inhibition", "setting": "Plasmodium falciparum [1]", "value": 95, "unit": "%"}, {"measurement": "Inhibition", "setting": "Plasmodium falciparum [2]", "value": 54, "unit": "%"}, {"measurement": "Inhibition", "setting": "HepG2", "value": 0, "unit": "%"}]}, {"smiles": "Cl.Oc1ccc(Nc2nc(NCC3CCCO3)c3ccccc3n2)cc1", "note": "(stereo not drawn)", "values": [{"measurement": "Inhibition", "setting": "Plasmodium falciparum [1]", "value": 100, "unit": "%"}, {"measurement": "Inhibition", "setting": "Plasmodium falciparum [2]", "value": 57, "unit": "%"}, {"measurement": "Inhibition", "setting": "HepG2", "value": 7, "unit": "%"}]}, {"smiles": "COc1cccc(-c2ccc3c(-c4cccc(NC(C)=O)c4)cnc(N)c3c2)c1.O=CO", "values": [{"measurement": "Inhibition", "setting": "Plasmodium falciparum [1]", "value": 99, "unit": "%"}, {"measurement": "Inhibition", "setting": "Plasmodium falciparum [2]", "value": 83, "unit": "%"}, {"measurement": "Inhibition", "setting": "HepG2", "value": 71, "unit": "%"}]}, {"smiles": "CS(=O)(=O)NCCCNCc1cccc(-c2ccc(-c3nc4cc(C(F)(F)F)ccc4[nH]3)s2)c1.O=C(O)C(F)(F)F", "values": [{"measurement": "Inhibition", "setting": "Plasmodium falciparum [1]", "value": 100, "unit": "%"}, {"measurement": "Inhibition", "setting": "Plasmodium falciparum [2]", "value": 51, "unit": "%"}, {"measurement": "Inhibition", "setting": "HepG2", "value": 11, "unit": "%"}]}, {"smiles": "CC(=O)Nc1ncc(C(=O)Nc2cccc(-c3ccc(-c4nc5cc(F)ccc5[nH]4)cc3)c2)s1", "values": [{"measurement": "Inhibition", "setting": "Plasmodium falciparum [1]", "value": 94, "unit": "%"}, {"measurement": "Inhibition", "setting": "Plasmodium falciparum [2]", "value": 78, "unit": "%"}, {"measurement": "Inhibition", "setting": "HepG2", "value": 18, "unit": "%"}]}, {"smiles": "COc1c(OC)c(OC)c2ccccc2c1CCNCCCCNCCc1c(OC)c(OC)c(OC)c2ccccc12.CS(=O)(=O)O", "values": [{"measurement": "Inhibition", "setting": "Plasmodium falciparum [1]", "value": 99, "unit": "%"}, {"measurement": "Inhibition", "setting": "Plasmodium falciparum [2]", "value": 72, "unit": "%"}, {"measurement": "Inhibition", "setting": "HepG2", "value": 100, "unit": "%"}]}, {"smiles": "COc1ccc(NC(=O)CCNc2cc(C)nc(NCCc3ccc(F)cc3)n2)cc1.O=C(O)C(F)(F)F", "values": [{"measurement": "Inhibition", "setting": "Plasmodium falciparum [1]", "value": 98, "unit": "%"}, {"measurement": "Inhibition", "setting": "Plasmodium falciparum [2]", "value": 3, "unit": "%"}, {"measurement": "Inhibition", "setting": "HepG2", "value": 27, "unit": "%"}]}, {"smiles": "CCCCCCN1CCC(NCc2ccc(Cl)cc2)CC1.O=C(O)C(F)(F)F", "values": [{"measurement": "Inhibition", "setting": "Plasmodium falciparum [1]", "value": 98, "unit": "%"}, {"measurement": "Inhibition", "setting": "Plasmodium falciparum [2]", "value": 9, "unit": "%"}, {"measurement": "Inhibition", "setting": "HepG2", "value": 19, "unit": "%"}]}, {"smiles": "O=C(/C=C/c1ccc(Cl)c(Cl)c1)NCCCCCCN1CCCN(C(=O)Nc2cccc(Cl)c2)CC1", "values": [{"measurement": "Inhibition", "setting": "Plasmodium falciparum [1]", "value": 94, "unit": "%"}, {"measurement": "Inhibition", "setting": "Plasmodium falciparum [2]", "value": 2, "unit": "%"}, {"measurement": "Inhibition", "setting": "HepG2", "value": 26, "unit": "%"}]}, {"smiles": "CCCCCCOc1ccc(C(=O)NCCCC2CCN(CCCCCNC(=O)C=Cc3ccc(Cl)c(Cl)c3)CC2)cc1", "values": [{"measurement": "Inhibition", "setting": "Plasmodium falciparum [1]", "value": 94, "unit": "%"}, {"measurement": "Inhibition", "setting": "Plasmodium falciparum [2]", "value": 25, "unit": "%"}, {"measurement": "Inhibition", "setting": "HepG2", "value": 22, "unit": "%"}]}, {"smiles": "Cc1cc(NC(=O)c2ccco2)ccc1OC1CCN(Cc2ccccc2)CC1.O=C(O)C(F)(F)F", "values": [{"measurement": "Inhibition", "setting": "Plasmodium falciparum [1]", "value": 93, "unit": "%"}, {"measurement": "Inhibition", "setting": "Plasmodium falciparum [2]", "value": 95, "unit": "%"}, {"measurement": "Inhibition", "setting": "HepG2", "value": 3, "unit": "%"}]}, {"smiles": "OC(CN(Cc1ccccc1)Cc1ccccc1)Cn1c2ccc(Cl)cc2c2cc(Cl)ccc21", "note": "(stereo not drawn)", "values": [{"measurement": "Inhibition", "setting": "Plasmodium falciparum [1]", "value": 89, "unit": "%"}, {"measurement": "Inhibition", "setting": "Plasmodium falciparum [2]", "value": 95, "unit": "%"}, {"measurement": "Inhibition", "setting": "HepG2", "value": 5, "unit": "%"}]}, {"smiles": "Cc1nn(-c2ccc(Cl)cc2)c2[nH]c(CN3CCN(c4cccc(Cl)c4)CC3)cc(=O)c12", "values": [{"measurement": "Inhibition", "setting": "Plasmodium falciparum [1]", "value": 98, "unit": "%"}, {"measurement": "Inhibition", "setting": "Plasmodium falciparum [2]", "value": 98, "unit": "%"}, {"measurement": "Inhibition", "setting": "HepG2", "value": 0, "unit": "%"}]}, {"smiles": "O=C(/C=C/c1ccc(Cl)c(Cl)c1)NCCCCCN1CCC(C(=O)Nc2ccc(F)c(Cl)c2)CC1", "values": [{"measurement": "Inhibition", "setting": "Plasmodium falciparum [1]", "value": 100, "unit": "%"}, {"measurement": "Inhibition", "setting": "Plasmodium falciparum [2]", "value": 0, "unit": "%"}, {"measurement": "Inhibition", "setting": "HepG2", "value": 25, "unit": "%"}]}, {"smiles": "OC(COc1ccccc1-c1nc2ccccc2o1)CN1CCCN(CCc2ccccc2)CC1", "note": "(stereo not drawn)", "values": [{"measurement": "Inhibition", "setting": "Plasmodium falciparum [1]", "value": 97, "unit": "%"}, {"measurement": "Inhibition", "setting": "Plasmodium falciparum [2]", "value": 2, "unit": "%"}, {"measurement": "Inhibition", "setting": "HepG2", "value": 39, "unit": "%"}]}, {"smiles": "CCCOc1ccc(CCNCCCCNCCc2ccc(OCCC)c3ccccc23)c2ccccc12.CS(=O)(=O)O", "values": [{"measurement": "Inhibition", "setting": "Plasmodium falciparum [1]", "value": 93, "unit": "%"}, {"measurement": "Inhibition", "setting": "Plasmodium falciparum [2]", "value": 52, "unit": "%"}, {"measurement": "Inhibition", "setting": "HepG2", "value": 100, "unit": "%"}]}, {"smiles": "Cc1n[nH]c2ccc(-c3cc(OC[C@@H](N)Cc4ccccc4)cnc3-c3ccccc3OCc3cccc(F)c3)cc12.O=C(O)C(F)(F)F", "values": [{"measurement": "Inhibition", "setting": "Plasmodium falciparum [1]", "value": 91, "unit": "%"}, {"measurement": "Inhibition", "setting": "Plasmodium falciparum [2]", "value": 91, "unit": "%"}, {"measurement": "Inhibition", "setting": "HepG2", "value": 55, "unit": "%"}]}]}
